Assay results as given in PubChem BioAssay (NCI).
This is part of a sample that, as a whole, favours compounds with a hit. Of some 79,000 tested, about 15% had one in any assay. A number with no mark means an inactive call. Calls of active or inactive are those of the source. Cut-off read from the data, not from the text of the source: active = growth inhibition above about 70%; inactive = the rest.

Key:
[1] = NCI Yeast Anticancer Drug Screen. Data for the rad50 strain (AID 155);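 note: 0% = growth of vehicle-only cultures of the same strain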; settings: S. cerevisiae rad50 strain growth inhibition; at 50.0 µM; hits give high values
Method in brief: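 Cells are treated with compound, grown, and their growth is then scored against vehicle-only cultures of the same repair-deficient yeast strain.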

[2] = NCI Yeast Anticancer Drug Screen. Data for the mec2-1 strain (AID 157); settings: S. cerevisiae mec2-1 strain, at 50.0 µM, hits give high values
Method in brief: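 Using mec2-1 yeast: add compound, measure growth, express inhibition versus vehicle-treated cultures.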

[3] = NCI Yeast Anticancer Drug Screen. Data for the sgs1 mgt1 strain (AID 161);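 note: 0% = growth of cultures given vehicle only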; settings: S. cerevisiae sgs1 mgt1 strain, at 50.0 µM, hits give high values
Method in brief: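 This yeast growth screen uses a strain with defined DNA-repair lesions; compound-treated growth is compared with vehicle-treated growth.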

[4] = NCI Yeast Anticancer Drug Screen. Data for the cln2 rad14 strain (AID 165);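 note: 0% = growth equal to vehicle treated cultures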; settings: S. cerevisiae cln2 rad14 strain, at 50.0 µM, hits give high values
Method in brief: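 Yeast strain cln2 rad14, bearing defects in cell cycle control and DNA repair, serves as the test system; values reflect growth inhibition compared with vehicle.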

[5] = NCI Yeast Anticancer Drug Screen. Data for the bub3 strain (AID 167); settings: S. cerevisiae bub3 mutant strain, at 50.0 µM, hits give high values
Method in brief: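 Part of a panel of yeast mutants defective in DNA damage repair or cell cycle regulation. Each strain is grown with compound, and inhibition is calculated relative to solvent-treated cultures.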

[6] = NCI Yeast Anticancer Drug Screen. Data for the mlh1 rad18 strain (AID 175); settings: S. cerevisiae mlh1 rad18 strain growth inhibition; at 50.0 µM; hits give high values
Method in brief: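 Steps: expose repair-defective yeast to compound; measure growth; express inhibition against vehicle-treated controls.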

## CC(=O)c1ccccc1C
[1]
  growth inhibition: -32.6%
[2]
  growth inhibition: -69.5%
[3]
  growth inhibition: -43.7%
[4]
  growth inhibition: -1.25%
[5]
  growth inhibition: -38.1%
[6]
  growth inhibition: -22.3%

## CN(C)CCO[Si](C)(c1ccccc1)c1ccc(F)cc1 (configuration not stated)
[1]
  growth inhibition: 16.6%
[2]
  growth inhibition: -7.95%
[3]
  growth inhibition: 20.6%
[4]
  growth inhibition: -10.1%
[5]
  growth inhibition: 11.8%
[6]
  growth inhibition: 3.95%

## S=C1N(/N=C/c2c3ccccc3cc3ccccc23)C(=Nc2ccccc2)C(=Nc2ccccc2)N1c1ccccc1
[1]
  growth inhibition: 16.9%
[2]
  growth inhibition: -4.55%
[3]
  growth inhibition: -6.35%
[4]
  growth inhibition: 24.9%
[5]
  growth inhibition: 16.6%
[6]
  growth inhibition: -7.55%

## CCCCc1noc(N)c1SCC
[1]
  growth inhibition: 5.45%
[2]
  growth inhibition: 9.5%
[3]
  growth inhibition: 1.2%
[4]
  growth inhibition: -39.6%
[5]
  growth inhibition: -9.2%
[6]
  growth inhibition: 3.7%

## Nc1nc2c(=O)[nH]c(=O)[nH]c2n1C1OC(CO)C(O)C1O (configuration not stated)
[1]
  growth inhibition: 4.7%
[2]
  growth inhibition: -3.9%
[3]
  growth inhibition: 0.35%
[4]
  growth inhibition: 4.9%
[5]
  growth inhibition: 14.2%
[6]
  growth inhibition: -6.1%

## CCN=C(c1ccccc1)N(O)c1ccccc1
[1]
  growth inhibition: -10.7%
[2]
  growth inhibition: 9.2%
[3]
  growth inhibition: -3.15%
[4]
  growth inhibition: 6.35%
[5]
  growth inhibition: 7.7%
[6]
  growth inhibition: -14.1%

## CN1CCCCC1=O
[1]
  growth inhibition: -0.15%
[2]
  growth inhibition: -2.6%
[3]
  growth inhibition: 6.15%
[4]
  growth inhibition: 8.65%
[5]
  growth inhibition: 8.65%
[6]
  growth inhibition: 9.8%

## Brc1cc(Br)cc(-c2nnc(-c3cccc4ccccc34)o2)c1
[1]
  growth inhibition: -14.1%
[2]
  growth inhibition: -16.4%
[3]
  growth inhibition: 0.25%
[4]
  growth inhibition: 24.1%
[5]
  growth inhibition: 10.2%
[6]
  growth inhibition: -4.65%

## COc1ccc(/C=C(/C#N)C(N)=O)c(OC)c1
[1]
  growth inhibition: 1.85%
[2]
  growth inhibition: -15.8%
[3]
  growth inhibition: -34.1%
[4]
  growth inhibition: -34.9%
[5]
  growth inhibition: -31.8%
[6]
  growth inhibition: 2.55%

## Cn1nc(-c2ccccc2)c(C(=O)/C=C/c2ccc(F)cc2)c(N2CCOCC2)c1=O
[1]
  growth inhibition: -34.9%
[2]
  growth inhibition: -34%
[3]
  growth inhibition: -54.8%
[4]
  growth inhibition: 5.9%
[5]
  growth inhibition: -21.6%
[6]
  growth inhibition: -15.8%

## CC(C)(C)c1ccc(OCCOCCOc2ccc(C(C)(C)C)cc2S(N)(=O)=O)c(S(N)(=O)=O)c1
[1]
  growth inhibition: 0.35%
[2]
  growth inhibition: -23.3%
[3]
  growth inhibition: -19.8%
[4]
  growth inhibition: 9.7%
[5]
  growth inhibition: -3.5%
[6]
  growth inhibition: -6.35%

## S=c1[nH]n(-c2ccccc2)c(=S)s1
[1]
  growth inhibition: -28.7%
[2]
  growth inhibition: -41.1%
[3]
  growth inhibition: -4.95%
[4]
  growth inhibition: -1.15%
[5]
  growth inhibition: 15.3%
[6]
  growth inhibition: -22.6%

## Cn1c2c(c(=O)n(C)c1=O)C(=Nc1ccccc1)C(=O)N2
[1]
  growth inhibition: 0.2%
[2]
  growth inhibition: 9.25%
[3]
  growth inhibition: 7.2%
[4]
  growth inhibition: -38.3%
[5]
  growth inhibition: 1.65%
[6]
  growth inhibition: 14.3%

## C=CC(=O)OCC(C)(C)[N+](=O)[O-]
[1]
  growth inhibition: 18.4%
[2]
  growth inhibition: 15.7%
[3]
  growth inhibition: 12.8%
[4]
  growth inhibition: 2.35%
[5]
  growth inhibition: -3.65%
[6]
  growth inhibition: 1.55%

## O=C(NC(=O)c1ccccc1[N+](=O)[O-])Nc1ccc(Oc2ncc(Br)cn2)c(Cl)c1
[1]
  growth inhibition: -1.35%
[2]
  growth inhibition: -30.8%
[3]
  growth inhibition: -19.4%
[4]
  growth inhibition: 0.6%
[5]
  growth inhibition: -9.25%
[6]
  growth inhibition: -56.8%

## NC(=O)NC=O
[1]
  growth inhibition: 10.8%
[2]
  growth inhibition: -3.95%
[3]
  growth inhibition: 14.7%
[4]
  growth inhibition: 1.25%
[5]
  growth inhibition: -14.6%
[6]
  growth inhibition: 14.3%

## O=S(=O)(Cl)C1c2ccccc2-c2ccccc21
[1]
  growth inhibition: 22.4%
[2]
  growth inhibition: 20.1%
[3]
  growth inhibition: 12.5%
[4]
  growth inhibition: 15.7%
[5]
  growth inhibition: 23.2%
[6]
  growth inhibition: 23.4%

## COc1cc2c(cc1OC)C1=Cc3cc(OC)c(OC)cc3C(C)N1C=C2 (configuration not stated)
[1]
  growth inhibition: 6.15%
[2]
  growth inhibition: -6.3%
[3]
  growth inhibition: -26.6%
[4]
  growth inhibition: -18.6%
[5]
  growth inhibition: -23.9%
[6]
  growth inhibition: -16.7%

## C=C[C@@]1(C)CCC2(O)C(CCC3C2(C)CCC[C@@]3(C)COC(=O)CC(=O)OC)C1 (some centres not stated)
[1]
  growth inhibition: 82.8% (active)
[2]
  growth inhibition: 72.1% (active)
[3]
  growth inhibition: 78% (active)
[4]
  growth inhibition: 60.5%
[5]
  growth inhibition: 76.3% (active)
[6]
  growth inhibition: 79.2% (active)

## O=C1C=CC(c2ccccc2)(c2ccccc2)O1
[1]
  growth inhibition: -32.7%
[2]
  growth inhibition: -10.8%
[3]
  growth inhibition: -15.3%
[4]
  growth inhibition: -22.4%
[5]
  growth inhibition: -8.35%
[6]
  growth inhibition: -7.1%

## Cc1nc(C)c(C(=O)NNC(=O)Cc2ccccc2)cc1C(=O)NNC(=O)Cc1ccccc1
[1]
  growth inhibition: -32%
[2]
  growth inhibition: 1.35%
[3]
  growth inhibition: -0.9%
[4]
  growth inhibition: 15.5%
[5]
  growth inhibition: -5.55%
[6]
  growth inhibition: -32.4%

## O=[N+]([O-])c1ccc(SC2=NCCCN2)c(Cl)c1
[1]
  growth inhibition: 36.7%
[2]
  growth inhibition: -0.55%
[3]
  growth inhibition: 33.9%
[4]
  growth inhibition: 11.1%
[5]
  growth inhibition: 32.6%
[6]
  growth inhibition: 26.1%

## CC(=O)c1ccc2c(c1)-c1ccccc1C(=O)C2=O
[1]
  growth inhibition: -24.6%
[2]
  growth inhibition: -22.7%
[3]
  growth inhibition: 10.3%
[4]
  growth inhibition: -19.8%
[5]
  growth inhibition: -15.3%
[6]
  growth inhibition: 5.85%

## COc1cc2c(cc1OC)C(=O)N(c1ccc(O)cc1)C2=O
[1]
  growth inhibition: -8.25%
[2]
  growth inhibition: -17.6%
[3]
  growth inhibition: -7.8%
[4]
  growth inhibition: 20.8%
[5]
  growth inhibition: 12.3%
[6]
  growth inhibition: 3.9%

## O=C(CCSc1ncnc2nc[nH]c12)c1ccccc1
[1]
  growth inhibition: -24.8%
[2]
  growth inhibition: 20.4%
[3]
  growth inhibition: -3.05%
[4]
  growth inhibition: -36.2%
[5]
  growth inhibition: 4.3%
[6]
  growth inhibition: 12.1%

## C=CC1CC(NC(=O)OC)C(=O)O1 (configuration not stated)
[1]
  growth inhibition: 1.05%
[2]
  growth inhibition: 5.2%
[3]
  growth inhibition: 8.45%
[4]
  growth inhibition: -38.1%
[5]
  growth inhibition: 14.3%
[6]
  growth inhibition: -3.25%

## CC(C)(C)CC(C)(C)c1cc2c(O)c(c1)Cc1cc(C(C)(C)CC(C)(C)C)cc(c1O)Cc1cc(C(C)(C)CC(C)(C)C)cc(c1O)Cc1cc(C(C)(C)CC(C)(C)C)cc(c1O)Cc1cc(C(C)(C)CC(C)(C)C)cc(c1O)C2
[1]
  growth inhibition: 20.5%
[2]
  growth inhibition: 33.4%
[3]
  growth inhibition: 8.75%
[4]
  growth inhibition: 31.4%
[5]
  growth inhibition: 6.3%
[6]
  growth inhibition: 24.2%

## CC1CC(C)(C)NC(c2ccccc2)O1 (configuration not stated)
[1]
  growth inhibition: 1.75%
[2]
  growth inhibition: -5%
[3]
  growth inhibition: 1.3%
[4]
  growth inhibition: 10.1%
[5]
  growth inhibition: -14.4%
[6]
  growth inhibition: 29.4%

## CC(=O)Nc1cc(C)cc(Br)c1
[1]
  growth inhibition: -6.85%
[2]
  growth inhibition: -4.1%
[3]
  growth inhibition: -10.1%
[4]
  growth inhibition: 9.05%
[5]
  growth inhibition: 1.5%
[6]
  growth inhibition: -9.55%

## COC(=O)C(Cc1cc(OC)c(OC)c(OC)c1)(NC(=O)c1ccccc1)P(=O)(OC)OC (configuration not stated)
[1]
  growth inhibition: -14.2%
[2]
  growth inhibition: -1.75%
[3]
  growth inhibition: -38.4%
[4]
  growth inhibition: -51.6%
[5]
  growth inhibition: 1.05%
[6]
  growth inhibition: -9.7%

## O=C(O)c1ccc(OC2CCCCC2)cc1
[1]
  growth inhibition: 6.85%
[2]
  growth inhibition: 12.1%
[3]
  growth inhibition: 42.1%
[4]
  growth inhibition: 18.6%
[5]
  growth inhibition: 11.4%
[6]
  growth inhibition: 30.9%

## Clc1cnc(Oc2ccccc2)c2ccccc12
[1]
  growth inhibition: 2.3%
[2]
  growth inhibition: -22.2%
[3]
  growth inhibition: -10.2%
[4]
  growth inhibition: -37.4%
[5]
  growth inhibition: -1.5%
[6]
  growth inhibition: -9.35%

## Cc1ccc(NC(=O)N2CC2(C)C)cc1NC(=O)N1CC1(C)C
[1]
  growth inhibition: 0.2%
[2]
  growth inhibition: 0.55%
[3]
  growth inhibition: 2.8%
[4]
  growth inhibition: -1.6%
[5]
  growth inhibition: 1.2%
[6]
  growth inhibition: 4.9%

## Cc1nnc2c3nccnc3c(Cl)nn12
[1]
  growth inhibition: 20.8%
[2]
  growth inhibition: 25%
[3]
  growth inhibition: 56.3%
[4]
  growth inhibition: 20.3%
[5]
  growth inhibition: 9%
[6]
  growth inhibition: 24.1%

## O=C(CC(c1ccccc1)C(Sc1ccccc1)(Sc1ccccc1)Sc1ccccc1)c1ccccc1 (configuration not stated)
[1]
  growth inhibition: 13.2%
[2]
  growth inhibition: 15.3%
[3]
  growth inhibition: 13.4%
[4]
  growth inhibition: 3%
[5]
  growth inhibition: -1.35%
[6]
  growth inhibition: 7.25%

## CCCCCCO/N=C\c1c2c(O)c3c(O)c(C)c4c(c3c1O)C(=O)C(C)(O/C=C\C(OC)C(C)C(OC(C)=O)C(C)C(O)C(C)C(O)C(C)/C=C\C=C(\C)C(=O)N2)O4 (configuration not stated)
[1]
  growth inhibition: 25.2%
[2]
  growth inhibition: 63.4%
[3]
  growth inhibition: 36.6%
[4]
  growth inhibition: 54%
[5]
  growth inhibition: 26.2%
[6]
  growth inhibition: 53.9%

## O=c1c2c([nH]c3c1ccc1[nH]c4c(c(=O)c13)CCCC4)CCCC2
[1]
  growth inhibition: -18.9%
[2]
  growth inhibition: -0.75%
[3]
  growth inhibition: -12.6%
[4]
  growth inhibition: -13.6%
[5]
  growth inhibition: -8.5%
[6]
  growth inhibition: -2.3%
